# From PubChem BioAssay
# An excerpt weighted towards active compounds, which were near 3.7% of everything screened.
# PI5P4K alpha inh: inhibitors of human PI5P4K alpha; P48426; PI5P4Kalpha enzyme, ADP-Glo luminescence, 60 min; hits give low values; max response, %; actives 1.2% (n = 330,000); active = max response of -50% or lower; inconclusive = between -30% and -50%; inactive = -30% or higher; also: value at the top dose of about 77 µM; % is scaled to controls: 0 for no effect and ±100 for the full control effect
#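 Luminescence from ADP-Glo served as readout of PI5P4Kalpha activity in a qHTS format. Reaction: enzyme, substrate, compound, ATP at 5 microM final, 60 min at RT.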
# PLK1 PBD inh: inhibitors of human PLK1 polo-box domain binding. P53350. Plk1 PBD binding of FITC phosphopeptide, fluorescence polarization. Potency, µM, without a hit: max response, negative = inhibition, most hits filed as inhibitors. actives 2.8% (n = 360,000); also: potency is read from the fitted curve at half-maximal effect; series mostly up to about 57 µM; % is scaled to controls: 0 for no effect and ±100 for the full control effect; nearly all actives have a fitted effect of over 65% in size
# FEN1 inhibitor: inhibitors of human flap endonuclease 1; P39748; Recombinant FEN1 flap cleavage, fluorescence, 15 min; Potency, µM (doses to about 114 µM), without a hit: at the top dose activity change, negative = inhibition, most hits filed as inhibitors; actives 0.35% (n = 390,000); AID 588795; also: potency is read from the fitted curve at half-maximal effect; % is scaled to controls: 0 for no effect and ±100 for the full control effect; nearly all actives have a fitted effect of over 65% in size
#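 In this screen, 50 nM flap DNA substrate was added to 10 nM FEN1 pretreated with compound for 15 min at room temperature; cleavage was followed with reads at 0 and 15 min, and Hill fitting gave concentration–response parameters.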
# TCR activator: activates T cell receptor signaling. Potency, µM (highest dose often 9.22 µM), for inactives: at the highest dose activation of IL-2 secretion, usual class: activators. AID 504894. 330,000 tested, under 10 active. primary human leukocytes, anti-CD3, IL-2 HTRF, 48 h; also: % of control where 0% means no effect
#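 Using a-CD3 beads without co-stimulation, primary human leukocytes were exposed to compounds for 48 hr. An HTRF IL-2 kit measured the cytokine, with europium-to-d2 energy transfer producing emission at 665nm upon 320nm excitation.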
# VDR inhibitor: vitamin D3 receptor (human) inhibition; VDR-SRC2-3 peptide fluorescence polarization, 2 h; Potency, µM, inactives show max response, negative = inhibition, hits mostly inhibitors; actives 0.93% (n = 400,000); AID 504847; also: potency is read from the fitted curve at half-maximal effect; % is scaled to controls: 0 for no effect and ±100 for the full control effect
# Target sequence (P11473 whole entry, looked up): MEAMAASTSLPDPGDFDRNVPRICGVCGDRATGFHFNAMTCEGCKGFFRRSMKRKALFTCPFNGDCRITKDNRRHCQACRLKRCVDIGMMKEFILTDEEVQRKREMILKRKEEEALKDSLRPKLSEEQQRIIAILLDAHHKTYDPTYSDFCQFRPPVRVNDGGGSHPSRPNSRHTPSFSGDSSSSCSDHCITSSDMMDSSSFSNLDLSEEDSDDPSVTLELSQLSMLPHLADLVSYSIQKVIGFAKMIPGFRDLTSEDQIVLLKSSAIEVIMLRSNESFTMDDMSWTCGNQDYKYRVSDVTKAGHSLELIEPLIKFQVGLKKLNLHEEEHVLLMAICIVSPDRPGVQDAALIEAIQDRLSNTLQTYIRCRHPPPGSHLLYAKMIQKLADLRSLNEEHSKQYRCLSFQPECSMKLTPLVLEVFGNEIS
#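 Two reagent solutions held at 4 deg C in the dark were dispensed, compounds pinned at 23 nl, and the mixture incubated 2 h at room temperature. Read-out: fluorescence polarization of VDR–SRC2-3 peptide binding.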
# WRN helicase inh: WRN helicase (human) inhibition; Q14191; actives 0.46% (n = 360,000); WRN helicase unwinding, fluorescent forked duplex, kinetic; Potency, µM (doses to about 114 µM), for the others: at the top dose activity change, negative = inhibition, actives largely listed as inhibitors; also: potency is read from the fitted curve at half-maximal effect; % is scaled to controls: 0 for no effect and ±100 for the full control effect; nearly all actives have a fitted effect of over 55% in size
#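 Kinetic red-fluorescence monitoring (525/598 nm) tracks WRN helicase activity after 100 nM fluorophore-quencher forked duplex and 2 mM ATP are added to 20 nM enzyme pretreated 15 min at room temperature with compound.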
# * hit, by the source's call; ? = inconclusive; / = not tested or not shown; [ ] = dose if it differs, or a comment. Unless noted, calls follow the shape of the dose curve; as a rule, active = well fitted curve in the direction sought with a large enough effect; inconclusive = small, poorly fitted or top-dose-only effect, or another doubt; inactive = no such curve, though single readings can be large; an effect the other way counts as inactive or inconclusive.
SMILES,PI5P4K alpha inh,PLK1 PBD inh,FEN1 inhibitor,TCR activator,VDR inhibitor,WRN helicase inh
CC(C)(C)c1cc(O)c(C(C)(C)C)cc1O,/,/,/,/,28.2µM*,/
CNS(=O)(=O)c1cccc(C(=O)OCC(=O)c2ccc(S(=O)(=O)N3CCCCC3)cc2)c1,-55.6*,-5.8%,-19.9%,-5.0%,0.2%,-12.0%
COc1cc(-c2ccc(Nc3ccccc3C(=O)O)c(OC)c2)ccc1Nc1ccccc1C(=O)O,-89.2*,16.8µM*,?,11.4%,?,31.6µM*
C=CCn1c(SCC(=O)Nc2cc(C)on2)nc2sc3c(c2c1=O)CCCC3,-6.0,26.7µM*,-3.6%,5.6%,6.6%,-0.5%
O=S(=O)(Nc1cc(S(=O)(=O)N2CCOCC2)ccc1O)c1ccc2c(c1)OCCCO2,?,4.74µM*,-12.5%,-5.1%,25.1µM*,-12.0%[11.6 µM]
COc1cccc(/C=C2\SC(=S)N(CCC(=O)Nc3ccc(O)cc3)C2=O)c1,1.1,-7.0%,-8.8%,0.3%,1.4%,-1.0%
COc1ccc(S(=O)(=O)N2CCN(c3c(C)cccc3C)CC2)cc1OC,-1.6,-9.2%,-8.9%,-3.5%,-18.9%,-2.7%
Cc1cc(SCC(=O)NN)c2cc(Br)ccc2n1,-28.6,?,-1.8%,-5.3%,28.2µM*,-11.0%
O=[N+]([O-])c1ccc(O)c(C2=NNC(c3ccccc3F)C2)c1 (configuration not stated),-14.0,?,-30.8%,0.7%,79.4µM*,?
CCCSC1=N/C(=C\c2ccsc2)C(=O)S1,1.3,-6.0%,-7.8%,0.7%,-3.5%,2.2%
O=S(=O)(O)c1cc(O)c2c(N=Nc3ccc(Nc4ccccc4)c4c(S(=O)(=O)O)cccc34)cc(S(=O)(=O)O)cc2c1,/,/,/,/,39.8µM*,/
COC(=O)CCC(=O)NC(=S)Nc1sc(C)c(C)c1C(N)=O,-8.2,-22.9%,-2.4%,-10.6%[46.1 µM],-1.1%,-7.5%
COc1cc(/C=N/N2C(=O)CSC2=S)ccc1O,-50.6*,-18.0%,?,0.5%,-5.2%,?
CSc1ccc(/C=N/n2c(COc3ccccc3)n[nH]c2=S)cc1,-2.0,33.6µM*,-17.3%,-2.1%,2.3%,-1.0%[57.1 µM]
O=C(NC1CCCCCCC1)c1cc(-c2ccccn2)nc2ccccc12,-28.6,26.7µM*,5.1%,-1.1%,-3.5%,9.3%
Fc1cccc(Cc2c(-c3ccco3)nc3c(Cl)cc(C(F)(F)F)cn23)c1,?,11.9µM*,/,/,/,-10.5%
COc1ccc(-c2ccc(CN3C(C)C(=O)N(Cc4cn(Cc5ccco5)nn4)CCS3(=O)=O)cc2)cc1 (configuration not stated),-25.6,-3.4%,/,/,/,-3.9%
CN(C)c1ccc(/C=C2\C(Cl)=Cc3ccccc32)cc1,/,/,-21.0%,/,/,/
C/C=C\C=C/C(=O)Nc1cccc(C2=NOC3(C2)C[C@@H](C(N)=O)N(C(=O)COc2ccc(Cl)cc2)C3)c1 (some centres not stated),?,?,6.8%,-1.4%,?,-3.8%
COC(=O)c1c(-c2ccc(C)cc2)csc1NC(=O)c1c(-c2ccccc2)noc1C,/,/,/,-5.9%[46.1 µM],/,/
O=C(O)CCn1nnc(-c2ccccc2)n1,-14.4,21.2µM*,-2.3%,-27.9%,-26.8%,4.7%[57.1 µM]
C[C@H](NC(=O)CNC(=O)[C@@H](NC(=O)[C@H](Cc1ccccc1)NC(=O)CNC(=O)CNC[C@@H](N)Cc1ccccc1)[C@@H](C)O)C(=O)N[C@@H](CCCN=C(N)N)C(=O)N[C@@H](CCCCN)C(=O)N[C@@H](CO)C(=O)N[C@@H](C)C(=O)N[C@@H](CCCN=C(N)N)C(=O)N[C@@H](CCCCN)C(N)=O,/,/,/,/,-3.8%,/
CC(=O)N[C@@H](CSC/C=C(\C)CCC=C(C)C)C(=O)O,/,/,/,/,0.1%,/
Cc1ccc(NC(=O)c2cnc(SCC(=O)N3CCCc4ccccc43)n(C)c2=O)cc1,/,/,15.1%,/,-4.7%,/
COc1ccc(-n2ncc3c2CC(C)(C)CC3NC(=O)c2c(C)cc(=O)oc2C)cc1 (configuration not stated),-2.9,23.8µM*,15.8%,-6.8%,?,-1.7%
SMILES,PI5P4K alpha inh,PLK1 PBD inh,FEN1 inhibitor,TCR activator,VDR inhibitor,WRN helicase inh
CCN(CC)S(=O)(=O)c1cccc(C(=O)N2CC(O)CC2C(=O)OC)c1 (configuration not stated),-7.0,29.9µM*,6.6%,4.7%,-11.4%,9.5%
Oc1ccc(/C=N/Nc2ccnc3cc(Cl)ccc23)c(O)c1,-17.3,-8.2%,-23.4%,4.0%,7.1%,?
Cc1ccc(S(=O)(=O)N2[C@@H](c3ccc(F)cc3)C(C(=O)O)=CC[C@H]2c2ccc(C(C)C)cc2)cc1,8.0,?,-7.8%,-3.2%,-13.3%,-25.8%
Cc1c(C(=O)NCc2c(F)cc(F)cc2F)oc2ccc(S(=O)(=O)N3CCOCC3)cc12,-13.9,18.9µM*,2.3%,-1.8%,?,9.6%
COc1ccccc1C(=O)NCCC(=O)Nc1nc2ccccc2[nH]1,-9.5,0.2%,-9.2%,-6.7%,-9.3%,-3.7%
O=C1C2=C(S[C@@H]3O[C@H](CO)[C@@H](O)[C@H](O)[C@H]3O2)C(=O)c2ccccc21,/,/,/,/,35.5µM*,/
c1ccc(-c2nc(-c3cnc4ccccc4n3)cs2)cc1,/,/,-2.6%,/,/,/
